Among the data in PubChem BioAssay are z-score and composite z-score values, retold here.

Experiment [1] in a line: E. coli DRC41 culture turbidity changes, primary screen, E. coli filamentation inducer project, strain DRC41, OD650, 48 h (AID 1152).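 Further: E. coli MC1000 strain DRC41 lacking acrAB efflux pump and sulA.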 The note with it: E. coli DRC41 (acrAB sulA), higher = more signal, called active from +8 up or from −8 down.
A short description of experiment [2]: small-molecule binders of probe aLefty1, primary screen, biochemical, small-molecule microarray, 635/667 nm fluorescence (AID 1153).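 Further: score merges spot fluorescence with signal-to-noise ratio from the scanned slide images.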 To be noted: higher = more signal.
Experiment [3] can be described thus: PSAC antagonists in infected red cells, primary screen, cell-based, P. falciparum Indochina, OD700, 1 h (AID 1154). To be noted: P. falciparum Indochina infected RBC osmotic lysis, higher = more signal, called active from +8 up or from −8 down.
Experiment [4] in a line: PSAC antagonists in infected red cells, primary screen, cell-based, P. falciparum Indochina, OD700, 2 h (AID 1155).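 Further: lysis reports solute entry through the parasite surface anion channel PSAC; channel blockers reduce lysis of infected cells.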 To be noted: P. falciparum Indochina infected erythrocytes, osmotic lysis OD700; higher = more signal, called active from +8 up or from −8 down.
Experiment [5] is described as follows: osmotic lysis modulators in infected erythrocytes, primary screen, PSAC antagonist project, cell-based, P. falciparum Indochina, OD700, 3 h (AID 1156). The note with it: higher = more signal, called active from +8 up or from −8 down.
A short description of experiment [6]: PSAC antagonists in infected red cells, primary screen, cell-based, P. falciparum Indochina, OD700, 18 h (AID 1157). The note with it: P. falciparum Indochina infected erythrocytes, osmotic lysis OD700, 18 h; higher = more signal, called active from +8 up or from −8 down.
Experiment [7] can be described thus: modulators of S6 phosphorylation in cells, primary screen, cell-based, A549, cytoblot, luminescence, serum-stimulated (AID 1158).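 Further: serum-stimulated A549 lung adenocarcinoma cells; signal is phosphorylated S6 detected by cytoblot immunostaining with HRP secondary.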 To be noted: A549 phospho-S6 cytoblot, 5 h, higher = more signal.
Experiment [8] concerns the target NADPH oxidase 2 (Homo sapiens) (UniProt P04839). In words: NOX2-dependent H2O2 signal modulators, primary screen, NOX inhibitor project, cell-based, HEK293-NOX2, PMA-stimulated, Amplex Red fluorescence (AID 1159). Further: test concentration not given here. To be noted: 45 min, higher = more signal, called active from +8 up or from −8 down.
Experiment [9] concerns the target NADPH oxidase 4 (Homo sapiens) (UniProt Q9NPH5). Nature of the experiment: NOX4-dependent H2O2 signal modulators, primary screen, NOX inhibitor project, cell-based, HEK293-NOX4, tetracycline-induced, Amplex Red fluorescence (AID 1160). To be noted: 45 min, higher = more signal, called active from +8 up or from −8 down.
The target in experiment [10] is NADPH oxidase 5 (Homo sapiens) (UniProt Q96PH1). In words: NOX5-dependent H2O2 signal modulators, primary screen, NOX inhibitor project, cell-based, HEK293-NOX5, Amplex Red fluorescence (AID 1161). The note with it: HEK293-NOX5, ionomycin, 45 min, higher = more signal.
Experiment [11] can be described thus: A549 cell viability effects, profiling panel, calcein-AM fluorescence, 48 h, basal (AID 1162). Further: test concentration not given here. To be noted: higher = more signal.
The nature of experiment [12]: adipocyte viability effects, profiling panel, cell-based, 3T3-L1 adipocytes, calcein-AM fluorescence, 48 h, basal (AID 1163). Further: test concentration not given here. To be noted: 3T3-L1 adipocytes viability, higher = more signal.
Experiment [13] can be described thus: HepG2 cell viability effects, profiling panel, calcein-AM fluorescence, 48 h, basal (AID 1164). Further: test concentration not given here. The note with it: higher = more signal.
The nature of experiment [14]: MM1S cell viability effects, profiling panel, calcein-AM fluorescence, 48 h, basal (AID 1165).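 Further: viability of MM1S multiple myeloma cells under basal unstimulated conditions; test concentration not given here.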 To be noted: higher = more signal.
Experiment [15] can be described thus: basal RPMI8226 viability, no added stimulus, profiling panel, cell-based, calcein-AM fluorescence, 48 h, PK04 Diversity Set (AID 1166).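 Further: cells grown under basal conditions without added stimulus; test concentration not given here.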 The note with it: RPMI8226 myeloma viability, higher = more signal.
A short description of experiment [16]: basal HepG2 mitochondrial membrane potential changes, profiling panel, cell-based, JC-1 fluorescence, 24 h, 100 nL compound (AID 1167). Further: test concentration not given here. The note with it: higher = more signal.
Experiment [17] is described as follows: basal 3T3-L1 adipocyte mitochondrial potential changes, profiling panel, cell-based, JC-1 fluorescence, 3T3-L1 adipocytes, 24 h, 100 nL compound (AID 1168). Further: test concentration not given here. The note with it: JC-1 mitochondrial fluorescence, higher = more signal, called active from +8 up or from −8 down.
Experiment [18] can be described thus: basal RPMI8226 mitochondrial membrane potential changes, profiling panel, cell-based, JC-1 fluorescence, 24 h, 100 nL compound (AID 1169). Further: test concentration not given here. The note with it: RPMI8226 myeloma, JC-1 mitochondrial potential fluorescence, higher = more signal.
The nature of experiment [19]: basal MM1S mitochondrial membrane potential changes, profiling panel, cell-based, JC-1 fluorescence, 24 h, 100 nL compound (AID 1170). Further: test concentration not given here. To be noted: higher = more signal.
A short description of experiment [20]: A549 lung cancer cell viability effects, profiling panel, resazurin fluorescence, 24 h, PK04 Diversity Set (AID 1171). Further: test concentration not given here. To be noted: higher = more signal, called active from +8 up or from −8 down. On the technique in general: Alamar Blue is a resazurin reagent that responds to reducing activity.

Active and inactive are the calls of the source.

Sequence of NADPH oxidase 2 (Homo sapiens) (P04839 whole entry, looked up): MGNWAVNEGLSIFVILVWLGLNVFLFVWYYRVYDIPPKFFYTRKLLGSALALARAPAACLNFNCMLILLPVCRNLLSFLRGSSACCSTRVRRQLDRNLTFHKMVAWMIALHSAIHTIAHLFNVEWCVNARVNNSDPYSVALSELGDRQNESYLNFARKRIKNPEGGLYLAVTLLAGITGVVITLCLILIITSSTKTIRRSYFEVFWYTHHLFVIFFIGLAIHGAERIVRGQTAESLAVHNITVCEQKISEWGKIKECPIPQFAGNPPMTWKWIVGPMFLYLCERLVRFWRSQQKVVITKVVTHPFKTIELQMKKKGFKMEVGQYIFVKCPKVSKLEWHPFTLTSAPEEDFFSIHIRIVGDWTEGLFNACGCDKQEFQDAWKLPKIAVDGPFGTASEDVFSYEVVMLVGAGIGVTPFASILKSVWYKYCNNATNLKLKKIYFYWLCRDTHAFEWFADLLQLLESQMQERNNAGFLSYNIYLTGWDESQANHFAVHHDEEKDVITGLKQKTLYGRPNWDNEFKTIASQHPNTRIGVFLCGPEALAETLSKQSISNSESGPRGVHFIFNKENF
Sequence of NADPH oxidase 5 (Homo sapiens) (Q96PH1 whole entry, looked up): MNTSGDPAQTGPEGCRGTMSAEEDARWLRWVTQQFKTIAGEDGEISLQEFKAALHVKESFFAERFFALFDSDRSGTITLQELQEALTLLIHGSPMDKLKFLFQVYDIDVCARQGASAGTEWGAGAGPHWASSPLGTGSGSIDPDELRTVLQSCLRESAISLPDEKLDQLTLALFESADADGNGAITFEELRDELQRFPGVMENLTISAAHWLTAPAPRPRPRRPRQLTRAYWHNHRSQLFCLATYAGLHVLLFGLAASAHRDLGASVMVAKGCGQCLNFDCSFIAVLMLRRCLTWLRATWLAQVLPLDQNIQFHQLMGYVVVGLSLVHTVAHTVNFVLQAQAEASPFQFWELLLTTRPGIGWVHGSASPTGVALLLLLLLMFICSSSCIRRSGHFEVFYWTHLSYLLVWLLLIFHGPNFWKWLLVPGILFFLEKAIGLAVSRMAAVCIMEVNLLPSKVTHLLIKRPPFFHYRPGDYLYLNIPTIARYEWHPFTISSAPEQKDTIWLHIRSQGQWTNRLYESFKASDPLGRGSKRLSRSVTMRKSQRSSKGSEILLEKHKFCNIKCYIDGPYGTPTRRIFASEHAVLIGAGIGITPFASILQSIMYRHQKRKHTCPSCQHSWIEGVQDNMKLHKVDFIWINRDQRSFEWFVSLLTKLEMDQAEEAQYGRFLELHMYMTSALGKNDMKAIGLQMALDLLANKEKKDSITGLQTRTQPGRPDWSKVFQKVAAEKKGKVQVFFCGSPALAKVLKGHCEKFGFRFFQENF
Sequence of NADPH oxidase 4 (Homo sapiens) (Q9NPH5 whole entry, looked up): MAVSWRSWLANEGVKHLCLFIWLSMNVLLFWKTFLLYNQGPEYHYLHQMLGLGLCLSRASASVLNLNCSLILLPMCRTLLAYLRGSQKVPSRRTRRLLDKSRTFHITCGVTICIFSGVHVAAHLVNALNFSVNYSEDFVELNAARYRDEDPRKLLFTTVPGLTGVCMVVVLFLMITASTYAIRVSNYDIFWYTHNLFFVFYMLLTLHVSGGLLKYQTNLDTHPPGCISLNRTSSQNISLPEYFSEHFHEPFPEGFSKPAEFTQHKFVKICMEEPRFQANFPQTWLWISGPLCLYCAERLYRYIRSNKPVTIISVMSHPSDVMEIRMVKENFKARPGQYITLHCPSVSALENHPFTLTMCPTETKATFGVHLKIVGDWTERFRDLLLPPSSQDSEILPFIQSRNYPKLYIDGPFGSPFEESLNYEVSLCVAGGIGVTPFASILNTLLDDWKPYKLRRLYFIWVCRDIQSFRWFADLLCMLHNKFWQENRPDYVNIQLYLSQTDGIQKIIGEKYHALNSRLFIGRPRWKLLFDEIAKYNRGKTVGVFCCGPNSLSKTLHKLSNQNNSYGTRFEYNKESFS

In the case of `C[C@]12C(=O)N(CCCO)[C@@H]3C(=O)N(c4ccc(Cl)cc4)CC=CC31O[C@@H]1/C=C\CCCOC(=O)C12` (stereo not given in full), the z-score was -0.511 (inactive) in experiment [1]; 1.29 (inactive) in [3]; 0.396 (inactive) in [4]; -0.423 (inactive) in [5]; 0.211 (inactive) in [6]; -0.332 in experiment [7]. In addition, the z-score was 1.53 (inactive) in [8]; 0.84 (inactive) in experiment [9]; 2.71 in experiment [10]; 0.348 in experiment [11]; 0.922 in experiment [12]; -0.114 in [13]. Also, the z-score was 0.14 in [14]; -0.191 in experiment [15]; -0.665 in experiment [16]; -1.25 (inactive) in experiment [17]; -0.0538 in experiment [18]; 1.18 in [19]. Also, the z-score in experiment [20] is -0.0576 (inactive). The molecule further came in with a composite z-score in experiment [2] of -0.0203.
In the case of `O=C1O[C@H](c2ccccc2)[C@H](c2ccccc2)N2[C@H]1[C@@H](C(=O)N1CCCCCCC1)[C@]1(C(=O)Nc3ccccc31)[C@H]2c1ccc(O)cc1`, the z-score was -0.0491 (inactive) in experiment [1]; 0.517 (inactive) in experiment [3]; 0.435 (inactive) in experiment [4]; -0.882 (inactive) in [5]; 0.19 (inactive) in experiment [6]; -0.541 in [7]. Moreover, the z-score in experiment [8] was -4.42 (inactive); in experiment [9] it was -1.03 (inactive); in [10], -3.4; in [11], 0.416; in [12] it was 0.759; in experiment [13], 0.757. In addition, the z-score was -1.81 in experiment [14]; -2.71 in experiment [15]; -1.65 in experiment [16]; 0.123 (inactive) in experiment [17]; -0.536 in [18]; 0.385 in experiment [19]. Also, the z-score in experiment [20] was -1.52 (inactive). The molecule further had a composite z-score in experiment [2] of 2.97.
Take `C=C(/C(=C/C[C@@H](OC(C)=O)c1ccccc1OCCO)c1cnc2ccccc2c1)C(C)C`: the z-score was 0.0675 (inactive) in experiment [1]; 11.6 (active) in experiment [3]; 2.53 (inactive) in experiment [4]; 1.82 (inactive) in experiment [5]; 1.04 (inactive) in experiment [6]; 0.458 in experiment [7]. Moreover, the z-score in experiment [8] is -1.08 (inactive); in experiment [9], -1.28 (inactive); in experiment [10], -1.49; in [11] it was -0.0635; in experiment [12], 2.39; in [13], -0.795. The z-score is -2.36 in experiment [14]; -1.45 in experiment [15]; 0.517 in experiment [16]; -1.27 (inactive) in [17]; -0.0844 in experiment [18]; 1.74 in experiment [19]. In addition, the z-score in [20] was -0.945 (inactive). Also, the composite z-score in [2] is -0.0428.
For `COCCOC(=O)N1C(=O)[C@@]2(c3cc(C#Cc4ccc(OC)cc4)ccc31)[C@H](c1ccc(OCCO)cc1)N1[C@H](c3ccccc3)[C@H](c3ccccc3)OC(=O)[C@H]1[C@@H]2C(N)=O`, the z-score in experiment [1] was 0.629 (inactive); in experiment [3], 5.54 (inactive); in experiment [4], 2.19 (inactive); in experiment [5], 0.528 (inactive); in experiment [6], 0.924 (inactive); in [7], -0.141. For the same molecule, the z-score in experiment [8] was 1.49 (inactive); in [9], 1.03 (inactive); in experiment [10] it was 1.85; in [11] it was -0.383; in experiment [12], 0.806; in [13], -0.792. The z-score in experiment [14] is -1.14; in experiment [15] it was -2.7; in [16], -0.617; in experiment [17], 1.98 (inactive); in experiment [18], -0.65; in experiment [19] it was -1.11. For the same molecule, the z-score in experiment [20] was -0.588 (inactive). This molecule had a composite z-score in experiment [2] of 0.291.
